High-throughput results deposited in PubChem BioAssay by The Scripps Research Institute Molecular Screening Center.
TEAD-YAP inh = TEAD-YAP interaction inhibition, primary screen, TEAD-YAP interaction inhibitor project, luminescence, HEK-TIYL cells; TEAD-Gal4/YAP UAS-luciferase luminescence; inhibition, % at 9.12 µM; actives 1.4% (n = 640,000); AID 1259422, 2018; in the data active = inhibition above about 32%;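 note: 0% = median of test compound wells and 100% = reference inhibitor wells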
GPR151 activ = activators of human GPR151, primary screen, cell-based, PathHunter beta-arrestin, luminescence | G-protein coupled receptor 151 (Homo sapiens), Q8TDV0 | PathHunter beta-arrestin GPR151 cells | activation, % at 11.2 µM | actives 1% (n = 650,000) | AID 1508602, 2020; in the data active = activation above about 4.9%;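 note: 0% = median of compound wells and 100% = cells with positive control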
Target sequence (Q8TDV0 whole entry, looked up): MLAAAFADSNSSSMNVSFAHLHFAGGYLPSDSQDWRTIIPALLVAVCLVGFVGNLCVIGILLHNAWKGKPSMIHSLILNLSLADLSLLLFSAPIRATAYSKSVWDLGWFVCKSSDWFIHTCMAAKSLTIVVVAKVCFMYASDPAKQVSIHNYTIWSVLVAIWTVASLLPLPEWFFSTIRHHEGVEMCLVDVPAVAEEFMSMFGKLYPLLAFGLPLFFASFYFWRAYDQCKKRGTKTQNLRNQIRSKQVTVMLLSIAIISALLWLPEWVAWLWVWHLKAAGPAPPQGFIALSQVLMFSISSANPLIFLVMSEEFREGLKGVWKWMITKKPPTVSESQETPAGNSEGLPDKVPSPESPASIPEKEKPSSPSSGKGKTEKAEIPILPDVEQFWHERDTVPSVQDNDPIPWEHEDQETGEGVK
MITF primary = MITF inhibitors, primary screen, biochemical, AlphaScreen, human. actives 0.91% (n = 650,000). AlphaScreen MITF homodimerization, bead proximity signal. Microphthalmia-associated transcription factor (Homo sapiens), O75030. inhibition, % at 2.6 µM; in the data active = inhibition above about 50%;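 note: 0% = vehicle wells with protein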
FBW7 activator = FBW7 E3 ligase activators, primary screen, biochemical, AlphaScreen, human. normalized activity (activation), % at 26.1 µM. AlphaScreen FBW7–phospho-cyclin E peptide binding, activator screen. F-box/WD repeat-containing protein 7 (Homo sapiens), Q969H0. actives 0.13% (n = 650,000); in the data active = normalized activity above about 1.9%;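 note: purified mutant Fbw7 with reduced substrate affinity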
GPR151 confirm = GPR151 activators, triplicate retest, confirmation, cell-based, PathHunter beta-arrestin, luminescence; 6,700 tested, under 10 active; shares compounds with GPR151 activ; activation, % at 11.2 µM; GPR151 PathHunter beta-arrestin cells, 90 min; % of EA-reagent control over plate median; AID 1508609, 2020;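 active = mean percent activation across replicates above the confirmation screen cutoff of 4.91%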
GPR119 counter = GPR119 activators in beta-arrestin cells, counter-screen for GPR151 activator project, cell-based, PathHunter beta-arrestin, luminescence, triplicate; shares compounds with GPR151 activ; 90 min; 0 = compound-well median, 100 = enzyme-acceptor control; activation, % at 11.2 µM; actives 0.3% (n = 6,700);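 active = mean percent activation in the counterscreen above 29.09%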;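 note: counterscreen on off-target GPR119 to flag nonselective hits from the GPR151 activator screen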
Starred values were filed as active, the others as inactive; nt = no result shown; ! = a repeat was not active. Sampled rows, rich in hits. Any-hit rate of the full collection: about 3.4%.

SMILES	TEAD-YAP inh	GPR151 activ	MITF primary	FBW7 activator	GPR151 confirm	GPR119 counter
Cn1cccc1C(CNS(=O)(=O)c1cc(F)ccc1F)N1CCCC1 (stereo not given)	-3.7	-0.5	-8.7	-0.2	nt	nt
COc1ccc(-c2ncccc2O)cc1	-43.9	5.2*	11.0	1.5	0.1	-1.9
O=C(NCCC1=CCCCC1)c1ccc2c(=O)n(Cc3ccccc3)c(=S)[nH]c2c1	-11.7	-1.1	7.7	0.1	nt	nt
O=C(c1ccc(-c2ccccc2)cc1)N1CCN(Cc2ccncc2)CC1	-34.2	1.7	7.1	0.1	nt	nt
Nc1nc(Cl)cc(NCCN2CCOCC2)n1	9.0	1.8	9.8	0.0	nt	nt
COc1ccc(-c2cnc3ccc(NCc4ccco4)nn23)c(OC)c1	0.0	-0.6	-7.4	-0.1	nt	nt
O=C(/C=C/c1ccccc1)N1CCN(C2=NN=C(c3ccccc3)CS2)CC1	-20.9	6.2*	0.9	-0.4	-1.3	-4.7
FC(F)(F)c1ccc(Nc2nc(NC3CC3)c3ncn(-c4ccccc4)c3n2)cc1	-8.0	-0.4	15.6	-0.1	nt	nt
C=CCOc1ccccc1C(c1c(C)[nH][nH]c1=O)c1c(C)[nH][nH]c1=O	4.7	9.5*	7.3	-1.1	0.4	-7.6
CCn1nc(C)c(CNCc2cn[nH]c2-c2ccc(OC)c(F)c2)c1C	6.7	5.4*	10.1	0.2	0.0	-5.4
Cc1nn(C)cc1CN1CCC(C2(CCc3ccccc3)NC(=O)NC2=O)CC1 (stereo not given)	-15.2	0.7	3.7	0.3	nt	nt
Cc1cccn2c(=O)c3cc(C#N)c(=O)n(Cc4ccco4)c3nc12	-3.2	-0.3	1.1	-0.3	nt	nt
COc1ccc(C(=O)Nc2ccc3c(c2)C(=O)N(C2CCCCC2)C3=O)cc1	-0.7	5.5*	-0.4	-0.1	0.4	27.9
O=C(COc1ccc(C(=O)c2ccccc2)cc1)Nc1nc2ccccc2[nH]1	7.2	3.2	-10.6	-0.1	nt	nt
COc1cccc(C(=O)Nc2cc(=O)n(C)c(=O)n2C)c1	12.7	10.2*	8.1	0.5	0.3	-8.2
COc1ccc(NC(=O)COc2ccc(Cl)cc2)cc1NC(=O)c1ccco1	5.7	6.0*	-1.6	-0.1	-0.1	-2.8
COC(=O)c1cc(OC)c(OC)cc1NC(=O)CCN1C(=O)c2ccccc2C1=O	-0.9	5.9*	-8.4	-0.1	-0.2	1.8
Nc1cccc(-c2nc3ccc(Cc4ccc5nc(-c6cccc(N)c6)[nH]c5c4)cc3[nH]2)c1	9.9	7.0*	4.8	-0.1	0.4	14.1
Cc1c(C(=O)Nc2ccc3oc(-c4ccncc4)nc3c2)cccc1[N+](=O)[O-]	0.7	-1.6	10.7	0.2	nt	nt
O=C(Cn1cncn1)c1ccc(Cl)cc1	-3.9	7.8*	-0.5	-0.1	-0.6	-2.0
O=C1NC(CC(=O)N2CCC(C(=O)c3nc4ccccc4s3)CC2)c2ccccc21 (stereo not given)	6.4	5.1*	9.4	0.6	-0.7	-7.1
O=C(NNC(=O)C12CC3CC(CC(C3)C1)C2)c1ccc[n+]([O-])c1	-4.4	2.1	-6.7	0.1	nt	nt
CCCCN(CC)C(=O)c1ccc([N+](=O)[O-])cc1	-0.9	-0.5	11.3	-0.1	nt	nt
CC1=C(C(=O)Nc2nc3ccccc3s2)C(c2ccc(C)cc2)C2=C(CC(C)(C)CC2=O)N1 (stereo not given)	14.9	6.5*	-4.2	0.4	0.9	17.8
COC(=O)Nc1ccc(C(C)(C)C)cc1[N+](=O)[O-]	-4.6	-1.9	13.9	0.5	nt	nt
SMILES	TEAD-YAP inh	GPR151 activ	MITF primary	FBW7 activator	GPR151 confirm	GPR119 counter
O=C(Cc1cn(-c2ccc(Cl)nn2)c2ccccc12)NCCN1CCOCC1	3.5	7.8*	-3.7	0.0	4.1	-2.8
NC(=O)c1ccc(-c2cccc(C(=O)NCCc3ccc(O)cc3)n2)cc1	17.7	5.4*	46.7	0.0	0.9	5.8
COC(=O)C1=CN(c2cccc(C(F)(F)F)c2)C=C(C(=O)OC)C1c1cc(OC)c(OC)c(OC)c1	5.8	0.2	-8.3	0.0	nt	nt
CC(=O)OC1c2cc(C)ccc2NC(c2ccc(Cl)cc2)C1(C)C (stereo not given)	14.3	1.4	8.4	0.3	nt	nt
c1ccc(-n2cnc3c(NCc4cccnc4)nc(-c4ccc(N5CCOCC5)nc4)nc32)cc1	46.5*	5.7*	-0.4	0.1	-0.8	-10.4
CCOC(=O)c1cnc2ccc(OC)cc2c1Nc1ccccc1C(=O)O	-1.4	5.6*	-8.7	-0.1	-0.4	-3.7
Cc1nc(SCC(=O)O)c(C#N)c(C)c1C	2.7	0.3	0.0	0.0	nt	nt
COc1ccc(Cl)cc1N(CC(=O)Nc1cccc(C(C)=O)c1)S(C)(=O)=O	-0.2	5.8*	7.0	-0.1	0.6	-1.5
CCN1CCN(C(=O)c2ccc(OC)c([N+](=O)[O-])c2)CC1	-5.2	7.4*	-10.7	-0.1	-1.2	-6.1
N[C@@H]1CONC1=O	-5.9	6.7*!	-12.1	-0.1	0.4	-7.5
COc1cccc(CN(C)CCc2ccccn2)c1OC	-2.1	-0.8	41.0	0.0	nt	nt
C=CCOc1c(Br)cc(CNCCO)cc1OC	4.2	6.7*	-4.8	0.1	-1.2	-2.8
c1cn2c(-c3ccc4[nH]ccc4c3)cnc2c(Nc2ccc3[nH]ccc3c2)n1	0.2	2.4	-10.9	0.1	nt	nt
CCN=c1scc(C)n1/N=C/c1ccc2c(c1)OCCO2	-28.3	-1.9	12.4	-0.3	nt	nt
O=C(/C(F)=C/c1ccccc1)N1CCC(CO)(CCOc2ccccc2)CC1	-12.3	1.7	1.3	-0.1	nt	nt
Cc1ccc(-c2csc(NC(=O)c3ccc(S(=O)(=O)N4CCc5ccccc54)cc3)n2)o1	24.9	-1.4	21.8	-0.2	nt	nt
CC1=C(C#N)c2nc(N)c(C#N)c(C)c2/C1=C\c1cccs1	-6.6	5.4*	-1.9	0.0	0.8	-0.7
CCOc1ccc(C2Oc3c(cccc3OC)C=C2[N+](=O)[O-])cc1OCC (stereo not given)	21.1	-0.5	10.8	0.0	nt	nt
Nc1nc(NCCc2ccc(O)cc2)cc(-c2ccc(C(=O)NC3CC3)cc2)n1	3.1	6.8*	1.5	0.2	-0.5	-9.8
